In the library only some 2.9% were active in any assay of this set; here they are far more common.
Nrf2 ARE act: activators of Nrf2 (ARE) signaling; AREc32 ARE-luciferase reporter (MCF7-derived line), luminescence, 24 h; Potency, µM (titrated, usually from 46.1 µM), for the others: top-dose activation, actives largely listed as activators; 410,000 tested, 0.31% active; further: % of control where 0% means no effect; nearly all actives have a fitted effect of over 65% in size
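Steps: seed AREc32_Fluc cells (1000/well, 5% FBS OPTI-MEM); incubate overnight at 37 deg C; add 23 nL compound; incubate 24 hr; add Steady-Glo; hold 30 min RT; read luminescence.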
Nrf2 block: Nrf2 pathway inhibition. A549 ARE-Fluc reporter, luciferase luminescence, 18-24 h. Potency, µM (titrated, usually from 46 µM), for the others: top-dose activity change, negative = inhibition, actives largely listed as inhibitors. 360,000 tested, 2.1% active. AID 504444; further: on the % scale 0 is the no-effect control and ±100 the full control effect; nearly all actives have a fitted effect of over 60% in size
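Nrf2 activity is the BugLite luminescence, read 15 min after reagent at room temperature, following CellTiter-Fluor cytotoxicity readout (30 min, 37C). Compound titrations were applied for 18-24 h to 5000 A549 ARE_Fluc cells/well in 5% FBS OPTI-MEM.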
A549 tox: counter-screen for Nrf2 inhibitors: cytotoxicity in A549 cells | A549 ARE-Fluc cells, CellTiter-Fluor viability, 18-24 h | Potency, µM (titrated, usually from 46 µM), inactives show at the top dose activity change, negative = cytotoxicity, usual class: inhibitors | 390,000 tested, 0.16% active; further: on the % scale 0 is the no-effect control and ±100 the full control effect
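A549 ARE-Fluc cells in 5% FBS OPTI-MEM, 5000 cells/well, rested 2 h then exposed to compounds in concentration-response for 18-24 h at 37 °C. Viability by CellTiter-Fluor fluorescence (Ex 405/Em 525) after 30 min; luciferase luminescence (BugLite, 15 min, RT) read afterwards.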
S2 tox: viability counter-screen for ATXN expression inhibitors. 400,000 tested, 0.49% active. S2 cells (HEK-293 line with an ATXN2-luciferase reporter) viability, CellTiter-Fluor protease fluorescence, 24 h. AID 651635. Potency, µM (top dose mostly 56.7 µM), most hits filed as cytotoxic; further: nearly all actives have a fitted effect of over 40% in size
ATXN2 expr inh: inhibitors of ATXN2 expression. HEK-293 ATXN2-luciferase reporter, luminescence, 24 h. Potency, µM (doses to about 57 µM), inactives show at the top dose activity change, negative = inhibition, most hits filed as inhibitors. 360,000 tested, 0.72% active. AID 1745845; further: on the % scale 0 is the no-effect control and ±100 the full control effect; nearly all actives have a fitted effect of over 55% in size
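ATXN2-luciferase reporter cells (luciferase flanked by upstream and downstream ATXN2 gene portions) were treated 24 h at 37 °C with compounds at up to 57 uM. SteadyGlo luminescence gave expression; GF-AFC fluorescence gave viability.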
Starred values were filed as active, the others as inactive; i = inactive; u = inconclusive; x = not tested or not shown; [ ] = remark or other dose. The call rests on the fitted dose curve; in most records, active means well fitted curve in the direction sought with a large enough effect; inconclusive means small, poorly fitted or top-dose-only effect, or another doubt; inactive means no such curve, though single readings can be large; an effect the other way counts as inactive or inconclusive. Potency means the concentration at half of the fitted maximal effect.

SMILES | Nrf2 ARE act | Nrf2 block | A549 tox | S2 tox | ATXN2 expr inh
CCc1cc(=O)[nH]c(SCc2nc(-c3cccc(Cl)c3)no2)n1 | 0% | x | 9% | x | x
CCOc1ccccc1NC(=O)CC(c1ccc(F)cc1)N1Cc2ccccc2C1=O (stereo unspecified) | 4% | -9% | 1% | x | x
COc1ccc(-c2nc(-n3c(C)c(C(C)=O)c(C(C)=O)c3C)sc2C)cc1OC | 1% | -24% | -21% | i | -2%
CC1CCCN(c2nc(NCc3ccco3)nc(N)c2[N+](=O)[O-])C1 (stereo unspecified) | 20%[9.22 µM] | 18µM* | 1% | u | -11%
O=C(NCc1ccc2c(c1)OCO2)C(=O)NCC1OCCN1S(=O)(=O)c1ccc(Cl)cc1 (stereo unspecified) | 0% | 26µM* | -5% | i | 1%
CC(=O)c1c(C)nn(CC(O)COc2ccc3c(c2)CCC3)c1C (stereo unspecified) | 0% | 9.2µM* | 2% | i | -22%
Cc1cnc(Nc2ccc(F)cc2Cl)nc1-c1c[nH]c(C(=O)N[C@H](CO)c2cccc(Cl)c2)c1 | x | x | x | x | 24µM*
Cc1ccccc1Cn1cc(NC(=O)c2cc3nc(-c4ccco4)cc(C(F)(F)F)n3n2)cn1 | 0% | u | -2% | i | -10%
Cc1ccc(-n2c3nc(=O)[nH]c(=O)c-3cc3cc([N+](=O)[O-])ccc32)cc1C | 3% | 15µM* | u | i | x
O=C(Nc1ccc2oc(-c3ccccc3F)nc2c1)c1ccc2c(c1)OCCO2 | 0% | 13µM* | u | u | u
Cc1ccc(NC(=O)c2ccc(NCCCN3CCOCC3)c([N+](=O)[O-])c2)cc1Cl | 5% | -11% | -14% | i | -28%
COc1ccc(-c2nc3ccc(NC(C)=O)cc3c(=O)n2Cc2cccc(Cl)c2)cc1COc1ccc(NC(C)=O)cc1 | x | u | -11% | x | x
CC(C(=O)N1CCCCC1)n1ncn2cccc2c1=O (stereo unspecified) | 0% | 10% | -5% | i | -2%
COc1ccc2[nH]c(=O)c(CN(Cc3cccs3)S(=O)(=O)c3c(C)ccc4nsnc34)cc2c1 | 2% | 9.2µM* | x | u | -36%
Clc1cccc(OCc2nc(-c3ccncc3)n[nH]2)c1 | 0% | 21µM* | -1% | i | -4%
COC(=O)c1ccc(NS(=O)(=O)c2cc3c4c(c2)CCC(=O)N4CCC3)cc1 | 5% | 23µM* | 0% | i | 15%
COc1ccc(-c2nc(N=Nc3ccc(O)cc3)n[nH]2)cc1 | 0% | 16% | -17% | 8.9µM* | -8%
CCN(c1ccc(NC(=O)c2ccc(N3CCCC3=O)cc2)cc1)C(C)C | -1% | 9.2µM* | -21% | i | -9%
Cc1ccc(C(=O)NNC(=S)NC(=O)c2ccc(Cl)cc2Cl)cc1 | 0% | 21µM* | -20% | i | -26%
COc1ccc(NC(=O)CSc2nnc(-c3nonc3NC(C)=O)n2C)cc1Cl | 0% | -14% | 0% | i | -15%
FC(F)(F)c1cc(CCN2C(=S)NC[C@@H]2Cc2ccccc2)cc(C(F)(F)F)c1 | 0% | -3% | -1% | x | u
Cc1ccc(-c2cc(-c3ccccc3)c3c(N)c(S(C)(=O)=O)sc3n2)cc1 | 2% | 13µM* | 11% | u | -34%
O=C(Cc1ccc(-n2c(=O)[nH]c3ccsc3c2=O)cc1)N1CCN(c2ccc(Cl)cc2)CC1 | 5% | 23µM* | -1% | i | u
COc1ccc(F)c(CN2CCC3(CCC(CNC(=O)c4cc(C)nn4C)O3)CC2)c1 (stereo unspecified) | x | x | x | i | x
COc1ccc(CCC(=O)Nc2ccc(Cl)c(S(=O)(=O)N3CCCC3)c2)cc1 | 0% | 18µM* | -2% | i | -5%
SMILES | Nrf2 ARE act | Nrf2 block | A549 tox | S2 tox | ATXN2 expr inh
CN(C)c1ccc(C(=O)c2ccccc2)cc1 | 3% | u | -10% | i | 47%
CCN(CC)CCOc1ccc(Nc2ncc3cc(-c4c(Cl)cccc4Cl)c(=O)n(C)c3n2)cc1 | x | x | x | x | 1.7µM*
O=C(Nc1ccc(N2CCOCC2)cc1)c1cn2ccccc2n1 | -1% | u | -8% | i | 11µM*
C[C@H](CO)N1C[C@H](C)[C@H](CN(C)Cc2ccncc2)Oc2ccc(NC(=O)Nc3ccc(C(F)(F)F)cc3)cc2CC1=O | -4% | 1% | -6% | 28µM* | u
Cc1cccc(Cn2c(=O)n3nc(-c4ccccc4)nc3c3ccccc32)c1 | 0% | 15µM* | -6% | i | 0%
Cc1ccc(Cl)cc1NC(=S)NCCCSC1CCCCC1 | 3% | 26µM* | u | i | -10%
COc1cccc(N2CCN(S(=O)(=O)c3ccc4[nH]c5c(c4c3)CCCC5)CC2)c1 | 4% | u | 0% | u | -12%
OC(c1ccc(OCc2ccccc2)cc1)c1nnc(-c2ccccc2)o1 (stereo unspecified) | 0% | 16µM* | -18% | i | -13%
CCC(C(=O)NC1CCCCC1)N(Cc1cccs1)C(=O)CCC(=O)Nc1cc(C)on1 (stereo unspecified) | 0% | 8.2µM* | -14% | i | -10%
CCCCCCn1c(=O)[nH]c2c(c1=O)CCC2 | -1% | u | 1% | i | 18%
CCCCOC(=O)NC1CCc2cc(OC)c(OC)c(OC)c2-c2ccc(SC)c(=O)cc21 (stereo unspecified) | 2% | u | u | 0.038µM* | 1%
O=C(c1ccc(C(F)(F)F)cc1)N(Cc1cc2ccc(F)cc2nc1N1CCOCC1)C1CC1 | x | x | x | i | x
COc1ccc(C2Nc3ccccc3C(=O)N2Cc2ccccc2C)cc1COc1ccc(NC(C)=O)cc1 (stereo unspecified) | x | u | -9% | x | x
COC(=O)c1ccc2c(c1)N(CC(=O)Nc1ccc(C)cc1Cl)C(=O)c1ccccc1S2 | 0% | x | -1% | i | -4%
O=C(/C=C/c1ccccn1)NCC1Cc2cccc(-c3ncccn3)c2O1 (stereo unspecified) | x | x | x | i | x
CCc1ccc(-n2nc(C)c3c(C)cc(=O)n(CC(=O)N(CC)Cc4ccccc4)c32)cc1 | 4% | 10% | 1% | i | 3%
COC(=O)c1ccc(C(=O)OC)c(NC(=O)CSc2cccc[n+]2[O-])c1 | 30% | 18% | 1% | 1.3µM* | 1µM*
CCc1ccc(NC(=O)C2=CC(c3ccc(OC)c(OC)c3)=NS(=O)(=O)N2C)cc1 | 0% | 23µM* | -20% | u | u
COc1ccc(C(CNC(=O)c2cccc(S(=O)(=O)N3CCCc4ccccc43)c2)N(C)C)cc1 (stereo unspecified) | 10% | 1% | -23% | i | 8%
O=C(Nc1ccc(S(=O)(=O)NC2=NCCCCC2)cc1)c1ccc(Cl)cc1Cl | -1% | 16µM* | -10% | u | -13%
CC(C)CNC(=O)c1cccc(NC(=O)c2ccc(Cl)c([N+](=O)[O-])c2)c1 | u | 26µM* | u | i | 2%
Cc1nnc2n(c1=O)C(CS(=O)(=O)c1ccccc1)CS2 (stereo unspecified) | 0% | -3% | -1% | i | 4%
CC(C)c1csc(CN2CCCC(CNC(=O)c3cccc4ccccc34)C2)n1 (stereo unspecified) | 1% | 16µM* | -10% | i | -18%
CN(C)S(=O)(=O)c1cccc2c1C(=O)c1ccccc1C2=O | -1% | -22% | -8% | i | 6%

Assay outcomes: PubChem BioAssay, National Center for Advancing Translational Sciences (NCATS)
